Values joined by “and” are separate entries in the source; they are usually repeats but may differ in a detail not shown here. Identical values can stand only once. Unmarked numbers belong to inactive results. Inconclusive results are not listed. A call without a number means that no potency is given here. Active and inactive are the calls of the source. Unless noted, calls come from the whole dose curve; as a rule, active = well fitted curve in the direction sought with a large enough effect; inconclusive = small, poorly fitted or top-dose-only effect, or another doubt; inactive = no such curve, though single readings can be large; an effect the other way counts as inactive or inconclusive.
How the values were obtained:
Hek293T = assay: Primary qHTS to identify gynecologic anti-cancer compounds using libraries of approved drugs and bioactive compounds (AID 1345084); conditions: Gynecologic cancer cell panel viability, ATPlite luminescence, 48 h, control line for the selectivity index; series mostly up to 57.5 µM; note: nearly all actives have a fitted effect of over 55% in size
How it was run: (§1)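 Cells, 1,000 per well, were allowed to settle for 16 h at 37 C before compound addition. Five concentrations were tested for 48 h, and viability was read by ATPlite luminescence after 15 min at room temperature.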

JEG-3 = assay: as above; conditions: Gynecologic cancer cell panel viability, ATPlite luminescence, 48 h; series mostly up to 57.5 µM
How it was run: as §1

OV90 = assay: as above; conditions: Gynecologic cancer cell panel viability, ATPlite luminescence, 48 h; series mostly up to 57.5 µM
How it was run: as §1

PA-1 = assay: as above; conditions: Gynecologic cancer cell panel viability, ATPlite luminescence, 48 h; series mostly up to 57.5 µM
How it was run: as §1

SKOV3 = assay: as above; conditions: Gynecologic cancer cell panel viability, ATPlite luminescence, 48 h; series mostly up to 57.5 µM
How it was run: as §1

Tov-21-G = assay: as above; conditions: Gynecologic cancer cell panel viability, ATPlite luminescence, 48 h; series mostly up to 57.5 µM
How it was run: as §1

Tov112D = assay: as above; conditions: Gynecologic cancer cell panel viability, ATPlite luminescence, 48 h; series mostly up to 57.5 µM
How it was run: as §1

[1] = Drug repurposing screens with cells derived from glioblastoma tumor samples (AID 1345199); conditions: GBM patient neurospheres viability, ATP luminescence, 48 h; note: nearly all actives have a fitted effect of over 40% in size; note: potency is the fitted concentration of half-maximal effect
How it was run: (§2)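 Primary testing used CD133+ neurospheres from four GBM patients, seven concentrations, 48 h exposure and ATP-based viability; confirmation added three slower-growing patient lines.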

astro = assay: as above; conditions: viability, ATP luminescence, 48 h; series mostly up to 45.9 µM
How it was run: as §2

[2] = biological target: Nuclear receptor subfamily 1 group I member 2 (Rattus norvegicus) (UniProt Q9R1A7); assay: qHTS assay for small molecule activators of the rat pregnane X receptor (rPXR) signaling pathway (AID 651751; call rule not given here); conditions: rPXR reporter cells, luciferase (One-Glo), 24 h
[3] = qHTS assay for small molecule activators of the human pregnane X receptor (PXR) signaling pathway (AID 720659; call rule not given here)
[4] = at 20 µM (top of the series), tumour line C
[5] = at 21.2 µM (top of the series), tumour line B
[6] = at 21.2 µM (top of the series), tumour line D
[7] = at 45.9 µM (top of the series), tumour line B
[8] = at 45.9 µM (top of the series), tumour line D
[9] = at 46.1 µM (top of the series), tumour line C

Chain of Nuclear receptor subfamily 1 group I member 2 (Rattus norvegicus) (Q9R1A7 whole entry, looked up): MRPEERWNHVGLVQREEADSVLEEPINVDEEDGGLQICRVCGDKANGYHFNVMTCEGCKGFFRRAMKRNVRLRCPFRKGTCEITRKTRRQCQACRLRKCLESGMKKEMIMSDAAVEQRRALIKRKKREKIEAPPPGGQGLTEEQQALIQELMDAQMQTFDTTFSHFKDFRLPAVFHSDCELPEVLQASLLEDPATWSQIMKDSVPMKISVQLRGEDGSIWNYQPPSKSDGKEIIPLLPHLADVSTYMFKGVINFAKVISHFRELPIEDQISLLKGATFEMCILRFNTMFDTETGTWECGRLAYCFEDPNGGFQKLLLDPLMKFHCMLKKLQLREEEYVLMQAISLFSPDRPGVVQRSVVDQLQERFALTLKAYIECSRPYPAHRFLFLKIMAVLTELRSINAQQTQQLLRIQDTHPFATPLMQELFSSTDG

Compound	Potency (Hek293T)	Potency (JEG-3)	Potency (OV90)	Potency (PA-1)	Potency (SKOV3)	Potency (Tov-21-G)	Potency (Tov112D)	activity, negative = cell killing [1, 4]	activity, negative = cell killing [1, 5]	activity, negative = cell killing [1, 6]	Potency (astro)	activity, negative = cell killing [1, 7]	activity, negative = cell killing [1, 8]	activity, negative = cell killing ([1]; at 46 µM (top of the series), tumour line A)	activity, negative = cell killing [1, 9]	max response [2]	outcome [3]	Potency ([1]; tumour line B)
CCOC(=O)Nc1ccc2c(c1)N(C(=O)CCN1CCOCC1)c1ccccc1S2	inactive	inactive	inactive	inactive	inactive	inactive	inactive	-16.1%	-11.1%	-19.6%	inactive							
CCc1cc(Cl)c(OC)c(C(=O)NC[C@@H]2CCCN2CC)c1O	inactive	inactive	inactive	inactive	inactive	inactive	inactive				inactive							
CO[C@H]1C=CO[C@@]2(C)Oc3c(C)c(O)c4c(O)c(c(/C=N/N5CCN(C)CC5)c(O)c4c3C2=O)NC(=O)/C(C)=C\C=C[C@H](C)[C@H](O)[C@@H](C)[C@@H](O)[C@@H](C)[C@H](OC(C)=O)[C@@H]1C	inactive	inactive	inactive	inactive	inactive	inactive	inactive				31.6 µM (active)							
CC(C)CCCC(C)N (stereo not drawn)	inactive	inactive	inactive	inactive	inactive	inactive					inactive	-9.11%	-4%	-26.4%	-27%			
Cc1cn([C@H]2C[C@H](F)[C@@H](CO)O2)c(=O)[nH]c1=O	inactive	inactive	inactive	inactive	inactive	inactive	inactive				inactive	-16.6%	-21.3%		-27%			
CC1(C)OC[C@@H]2O[C@@]3(C(=O)O)OC(C)(C)O[C@H]3[C@@H]2O1	inactive	inactive	inactive	inactive	inactive	inactive	inactive				inactive	2.23%	2.89%		-11.9%	0.338%	inactive	
c1ccc(CC2=NCCN2)cc1	inactive	inactive	inactive	inactive	inactive	inactive	inactive	-9.44%	-1.18%	-24.9%	inactive							
CC(=O)Nc1ncc([N+](=O)[O-])s1	inactive	inactive	inactive	inactive	inactive	inactive	inactive				inactive	-7.38%	-8.31%		-21.7%			
CCOC(=O)c1ccc(N)cc1	inactive	inactive	inactive	inactive	inactive	inactive	inactive			-25.1%	inactive							14.1 µM (active)
C=C1c2cccc(O)c2C(O)=C2C(=O)[C@]3(O)C(O)=C(C(N)=O)C(=O)[C@@H](N(C)C)[C@@H]3[C@@H](O)[C@H]12	inactive	inactive	inactive	inactive	inactive	inactive	inactive	-24.5%	-7.73%		inactive							
O=C(CCN1CCN2CCCC2C1)N1c2ccccc2Sc2ccc(Cl)cc21 (stereo not drawn)	inactive	inactive	inactive	inactive	inactive	inactive	inactive				inactive							
Cn1c(=O)c2[nH]c(Br)nc2n(C)c1=O	inactive	inactive	inactive	inactive	inactive	inactive	inactive				inactive	-10.3%	-8.55%		-9.05%			
CC(C)(C)CC(C)(C)c1ccc(O)c(-n2nc3ccccc3n2)c1	inactive	inactive	inactive	inactive	inactive	inactive	inactive				inactive					0.874%		
CCCCC(CC)COC(=O)c1ccc(N(C)C)cc1 (stereo not drawn)	inactive	inactive	inactive	inactive	inactive	inactive	inactive					-7.11%	-11.8%		-2.69%	5.66% and 6.49%		
N[C@H](C(=O)O)[C@@H](O)c1ccc(O)c(O)c1	inactive	inactive	inactive	inactive	inactive	inactive	inactive				inactive	-8.13%	-33.1%		-8.89%			
CC(C)Nc1cccnc1N1CCN(C(=O)c2cc3cc(NS(C)(=O)=O)ccc3[nH]2)CC1	inactive	inactive	inactive	inactive	inactive	inactive	inactive				inactive	-14.1%	0.603%					
C/C=C/c1ccc(O)c(OC)c1	inactive	inactive	inactive	inactive	inactive	inactive	inactive				inactive	-4.55%	-0.156%		-3.58%	1.38% and 1.79%	inactive	
COc1ccc(C(=O)c2ccccc2O)c(O)c1	inactive	inactive	inactive	inactive	inactive	inactive	inactive	-19.6%	4.62%	-15.3%	inactive							

Reference: PubChem BioAssay (NCATS)
